The panel holds about 83,000 compounds, 20% with a hit somewhere; the sample as a whole holds those more often.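 Interpretation: 100, growth as untreated; towards 0, rising growth inhibition; 0, no net growth; 0 to -100, cell death. Compounds scoring below 10 were considered active.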 Values without a mark were called inactive. Calls of active or inactive are those of the source.

In this test the test system is UACC-62 melanoma. Put plainly: NCI-60 one-dose screen, 48 h (100 = growth as untreated, 0 = no growth, -100 = all killed). Conditions: 10 µM unless noted. The protocol:
Growth inhibition of the UACC-62 human tumor cell line is measured as a screen for anti-cancer activity. Cells are grown in 96 well plates and exposed to the test compound for 48 hours. Compounds are tested at a single concentration, which is 10^-5 M for most compounds. The reported endpoint is percent growth (GI% or GIPRCNT), where numbers from 0 - 100% represent growth inhibition, and numbers from -100% - 0 represent cell death. For example, a value of 40 represents 60% growth inhibition. A value of 0 means no net growth occurred over the course of the experiment. A value of -40 indicates 40% of cells at the beginning of the experiment died by the end of the experiment. A value of -100 means all cells are dead at the end of the experiment.
NCI-60 Human Tumor Cell Lines Screen was performed using the standard one-dose NCI protocol, which is described in more detail at https://dtp.cancer.gov/discovery_development/nci-60/default.htm.
Compounds with GIPRCNT values below 10 were considered active. Activity score was based on GIPRCNT using the following formula: […]
Score is 0 for GIPRCNT values of 100 or above, 50 for GIPRCNT values of 0, and 100 for GIPRCNT values of -100.
For the compound `COc1cc(-c2csc(NC(=O)Nc3ccc(C(F)(F)F)cc3)n2)cc(OC)c1OC`, the growth was -0.579% (active).

For the compound `N#Cc1c(-c2ccc(F)cc2)nc(N/N=C/c2cccc(O)c2)nc1N1CCOCC1`, the growth is 87.7%.

`O=C1CS/C(=N/c2nnc(-c3ccc(O)cc3)s2)N1`: the growth is 108%.

Consider `C#CCOC(=O)[C@]1(C)CCC[C@]2(C)[C@H]3C[C@H]4C(C(C)C)=C[C@]3(CC[C@H]21)[C@@H]1C(=O)CCC(=O)[C@@H]14`, for which the growth is 63.1%.

Turning to `CCOC(=O)C1=C(C)n2nc(CC#N)c(C#N)c2NC1c1ccc(CC)cc1` (stereo not given), the growth was 94.5%.

As to `CN(C)C(CNc1oc(-c2cccc3ccccc23)nc1C#N)c1ccco1` (stereo not given), the growth was 91.3%.

On to `O=S(=O)(O)c1ccc(N=NSc2ccc3ccccc3c2)cc1`, for which the growth was 102%.

Regarding `CC1(C)Cc2c(Br)c(Br)c(Br)c(OCC(O)CN3CCOCC3)c2O1` (stereo not given), the growth is 94.6%.

Regarding `COc1cc(C(=O)Nc2cc(O)c(C/C=C(\C)CCC=C(C)C)c(O)c2)cc2c1O[C@]1(C)CC[C@@H](O)C(C)(C)[C@H]1C2`, the growth was 0.641% (active).

For `COc1cc(C(C)c2ccc3c(ccn3C)c2)cc(OC)c1OC` (stereo not given), the growth is 32.7%.

For the compound `C#C[C@@]1(O)[C@@H](CO)O[C@@H](n2cc(Br)c3c(N)ncnc32)[C@@H]1O`, the growth was 15.1%.

Consider `CCOC(=O)c1c(C)nc2c(c1N)/C(=C/c1ccccn1)C(=O)N2Cc1ccccc1`, for which the growth was 4.68% (active).

As for `C=CCn1c(SCC(=O)Nc2ccc(C(=O)/C=C/c3cc(OC)c(OC)c(OC)c3)cc2)nnc1-c1ccccc1`, the growth was 84.6%.

Consider `CCOC(=O)C1=C(C)n2nc(CC#N)c(C#N)c2NC1c1ccc(Cl)cc1` (stereo not given), for which the growth was 94.4%.

Take `COc1cc(/C=N/Nc2nc(-c3ccc(F)cc3)c(C#N)c(N3CCOCC3)n2)ccc1O`: the growth is 99%.

As for `C[C@H]1[C@H](C)CC[C@]2(C(=O)OCCCC[P+](c3ccccc3)(c3ccccc3)c3ccccc3)CC[C@]3(C)C(=CC[C@@H]4[C@@]5(C)CC[C@H](OC(=O)C(Cl)Cl)C(C)(C)[C@@H]5CC[C@]43C)[C@H]12`, the growth is -67.8% (active).

On to `COc1ccc(-c2nc(C#N)c(NCC(c3ccco3)N3CCCC3)o2)cc1` (stereo not given), for which the growth is 47.2%.

As for `CN(C)CCCn1c2c(c3cc(-c4ccco4)ccc3c1=O)C(=O)c1ccccc1-2`, the growth was 50.9%.

For the compound `NS(=O)(=O)c1ccc(-n2ncc(NC(=O)Nc3ccc(S(=O)(=O)Nc4nccs4)cc3)c2-c2ccccc2)cc1`, the growth is 98.4%.

As to `N#Cc1ccc(C2C3=C(CCCC3=O)OC3=C2C(=O)c2ccccc2C3=O)cc1` (stereo not given), the growth was 35.1%.

On to `NS(=O)(=O)c1ccc(N2Cc3cc(Cl)ccc3OC3=C2C(=O)N(CC2CCCCC2)C3=O)cc1`, for which the growth was -76.1% (active).

Regarding `N#Cc1ccc(N2Cc3cc(Cl)ccc3OC3=C2C(=O)N(Cc2ccccc2)C3=O)cc1`, the growth is -35.5% (active).

With `Cc1cccc(C)c1NCc1nnc(-c2ccc(O)cc2)o1`, the growth was 100%.

Take `COc1ccc(N(C)c2nc(Cl)nc3ccn(C)c23)cc1`: the growth is 39.1%.

For the compound `COCCOCCOCc1n(Cc2ccc3ccccc3c2)c2ccccc2[n+]1Cc1ccc2ccccc2c1`, the growth is -29.6% (active).

On to `CC(C)(C)c1nc2c(s1)c1nc(N)ncc1c1ccc(NS(=O)(=O)c3c(F)cccc3F)c(F)c12`, for which the growth is -2.66% (active).

Consider `COc1ccc(Nc2cc(NC(=O)CNc3cc(OC)c(Cl)c(OC)c3Cl)ncn2)cc1`, for which the growth is 62.8%.

Consider `O=C(Nc1nccs1)c1noc2ccccc12`, for which the growth was 88%.

On to `COc1cc(NCC(=O)Nc2cc(Nc3ccc(C)cc3)ncn2)c(Cl)c(OC)c1Cl`, for which the growth was 75.3%.

For the compound `CC(C)CSc1nc(Nc2ccccc2)c(C#N)c(-c2ccc(F)cc2)n1`, the growth is 70.9%.

`Cc1cc(C)cc(Nc2nccc(-c3c(-c4ccc(F)cc4)ncn3C3CCNCC3)n2)c1`: the growth is 21.6%.

Regarding `O=C1Nc2ccccc2C12C=C(c1ccccc1)Nc1c2c(-c2ccccc2)nn1-c1ccccc1` (stereo not given), the growth is 91.9%.

On to `CC(=O)OCC1SC(OC(C)=O)C(NC(=O)/C=C/CCl)C(OC(C)=O)C1OC(C)=O` (stereo not given), for which the growth was 98%.

With `COc1ccc(/C(=N\O)c2cc(C)c(OC)c(C)c2)cc1O`, the growth was 35.3%.

With `OCCNc1nc(NCCO)nc(Nc2ccc(C3=NN(c4cc(Cl)cc(Cl)c4)C(c4ccccc4)C3)cc2)n1` (stereo not given), the growth is 20.9%.

Consider `COc1cc(C2=N/C(=C\c3cc4ccccc4nc3Oc3ccccc3)C(=O)N2C(=N)N)cc(OC)c1OC`, for which the growth was 50%.

As for `C=C(C)[C@@H]1CC[C@]2(C(=O)O)CC[C@]3(C)[C@H](CC[C@@H]4[C@@]5(C)C[C@@H](CC#Cc6ccc(Cl)cc6)C(=O)C(C)(C)[C@@H]5CC[C@]43C)[C@@H]12`, the growth was -20.2% (active).

`COc1ccc(-c2cc(C(=O)N3N=C(c4ccc(N)cc4)CC3c3ccc(OC)cc3)c3cc(OC)ccc3n2)cc1` (stereo not given): the growth is 40.4%.

As to `Cc1cccc2nc3c(n12)C(=O)C(=O)c1ccccc1-3`, the growth is -57.4% (active).

Take `CCCCCCCCCCCCCC1=NCC[N+]1(CCO)Cc1ccccc1` (stereo not given): the growth was -87.4% (active).
